Assay results as given in PubChem BioAssay.
Calls of active or inactive are those of the source.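 The calls were made as follows, unless noted: active = fluorescence slope higher than the sample average by over 3 SD (cut at about -0.22 in these data, passing the limit was not always enough); inactive = the rest.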

Tests used:
[1] = inhibitors of TNFa-induced NFkB p65 translocation, primary screen, imaging, HUVEC, MLSMR starter and 10KST1 sets (AID 438;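 active = inhibition above 20% together with a positive visual image hit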;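 also: compound added about 3h40 before a 20 min TNFalpha stimulation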;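 as to inhibition: signal is the nuclear over cytoplasmic p65 intensity ratio per well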); conditions: HUVEC TNFa-induced p65 nuclear translocation; cell count: measured here: nuclei count (cytotoxicity indicator), at 2.08 µM unless noted; inhibition: at 2 µM, stronger effect = higher value unless noted
[2] = inhibitors of E-selectin induction by TNFa, primary screen, imaging, HUVEC, immunofluorescence, MLSMR starter and 10KST1 sets (AID 487;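 active = visually confirmed hit in the image check and inhibition above 20%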;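 as to inhibition: signal is fraction of cell area covered by stained E-selectin grains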;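 as to nuclei count: 100% = median nuclei count of all wells on the same plate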); conditions: HUVEC TNFalpha-induced E-selectin immunofluorescence imaging, at 2 µM; inhibition: stronger effect = higher value; nuclei count: measured here: cell number, toxicity
[3] = DUSP6 inhibitors restoring Erk phosphorylation by chemical complementation, primary imaging in DUSP6-transfected HeLa (AID 609;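 active = compounds giving at least 50% inhibition in the cell-based MKP-3 phosphatase rescue imaging test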;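 as to inhibition: phospho-Erk level distribution per well compared with pooled transfected vehicle control wells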); conditions: HeLa MKP-3 transfected, phospho-Erk imaging KS statistic, at 10 µM
[4] = molecular target: Dual specificity protein phosphatase 6 (Homo sapiens) (UniProt Q16828); experiment: as above; conditions: HeLa MKP-3 transfected, phospho-Erk imaging KS statistic, at 10 µM, stronger effect = higher value
[5] = molecular target: Voltage-gated potassium channel subunit beta-2 (Rattus norvegicus) (UniProt P62483); experiment: KvBeta enzyme negative modulators, primary screen, biochemical, NADPH fluorescence (AID 622); conditions: recombinant KvBeta, 4-cyanobenzaldehyde reduction, at 10 µM, stronger effect = higher value;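 also: slope of raw intensity against log time taken from 70 to 1610 s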
[6] = molecular target: Voltage-gated potassium channel subunit beta-2 (Rattus norvegicus) (UniProt P62483); experiment: KvBeta positive modulators, primary screen, biochemical, NADPH fluorescence (AID 623;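 active = NADPH fluorescence slope more negative than the mean of all samples by about 3 SD, 99.7% confidence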;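 also: fluorescence intensity change per second fitted from 20 to 320 s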); conditions: Recombinant KvBeta, NADPH fluorescence decrease slope, 10 min; at 10 µM; stronger effect = lower value
[7] = molecular target: Muscarinic acetylcholine receptor M4 (Homo sapiens) (UniProt P08173); experiment: compounds altering M4/GIRK thallium flux, either direction, primary screen, M4 allosteric agonist project, cell-based, HEK293 M4/GIRK, BTC-AM (AID 625;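 active = fluorescence slope after compound addition differing from the mean of all tested samples at 99.7% confidence, mostly higher but some lower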;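 also: thallium influx through GIRK channels coupled to M4 in HEK293 cells with BTC-AM dye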); conditions: at 10 µM, actives lie on both sides
[8] = inhibitors of larval lipid processing in zebrafish, primary screen, whole organism, PED6 fluorescence, gall bladder and intestine (AID 686;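 active = a full or partial loss of lipid-probe fluorescence in the fish gall bladder, intestine or both, judged by eye; inactive = no fluorescence loss, or compound toxic to the fish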;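 also: larvae 5 to 7 days old with five fish per well; signal comes from phospholipase A2 cleavage of quenched PED6 carried via bile; overnight exposure to compound and PED6 before scoring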); conditions: Zebrafish larvae PED6 lipid processing, fluorescence scoring
[9] = inhibitors of Chlamydomonas gravitaxis, primary screen, whole organism, Chlamydomonas reinhardtii, WT vs cilia-less mutant, absorbance, 96-well (AID 463189;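 active = inhibition at or above 50% relative to wild type and mutant plate controls; inactive = inhibition below 50%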;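 also: 0% = wild type cc124 cells in DMSO and 100% = ciliumless bld1 mutant cells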); conditions: OD600 absorbance, 2 days, at 10 µM, stronger effect = higher value
[10] = inhibitors of mutant huntingtin aggregation, primary screen, imaging, exon1htt(103Q)mCFP cells, high-content imaging (AID 483;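 active = visual image review flags a hit and inhibition of aggregation exceeds 20%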;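 also: compound exposure lasted 3 days before fixation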;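 as to nuclei count: percent of the per-plate median nuclei count of sample wells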); conditions: exon1htt(103Q)mCFP cell line, aggregate imaging, at 2 µM; inhibition of aggregation: stronger effect = higher value; nuclei count: measured here: cell count, toxicity
[11] = molecular target: Alpha-2C adrenergic receptor (Homo sapiens) (UniProt P18825); experiment: modulators of alpha2C/GIRK thallium flux, primary screen, cell-based, HEK293 alpha2C/GIRK1/2 (AID 624;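 active = fluorescence slope after compound addition differing from the mean of all screened samples at 99.7% confidence, in either direction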;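 also: slope of fluorescence ratio to pre-addition baseline per second over 15 to 24 s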); conditions: thallium flux BTC fluorescence, at 10 µM, actives lie on both sides
[12] = inhibitors of Sendai virus-induced IRF3 signaling, primary screen, TLR/RLR signaling modifier project, cell-based, Sendai virus stimulus, luciferase, 10K MLSCN set (AID 602276;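 active = inhibition at or above 50% at 10 µM; inactive = inhibition below 50%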;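 also: firefly luciferase from ISG56 promoter only with Renilla not read in this screen; 0% = Sendai virus plus DMSO and 100% = medium plus DMSO without virus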); conditions: HEK293 RL24 IRF3 luciferase reporter, at 10 µM, stronger effect = higher value
[13] = inhibitors of poly I:C-induced TLR3 signaling, primary screen, cell-based, poly I:C stimulus, luciferase, 10K MLSCN set (AID 602277;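 active = inhibition of the reporter signal at or above 50%; inactive = inhibition below 50%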); conditions: HEK293-TLR3 RL24 IRF3 luciferase reporter, at 10 µM, stronger effect = higher value
[14] = measured here: cell density z-score
[15] = measured here: nuclear c-Myc green intensity z-score
[16] = measured here: nuclear pErk red intensity z-score, stronger effect = higher value

Sequence of Muscarinic acetylcholine receptor M4 (Homo sapiens) (P08173 whole entry, looked up): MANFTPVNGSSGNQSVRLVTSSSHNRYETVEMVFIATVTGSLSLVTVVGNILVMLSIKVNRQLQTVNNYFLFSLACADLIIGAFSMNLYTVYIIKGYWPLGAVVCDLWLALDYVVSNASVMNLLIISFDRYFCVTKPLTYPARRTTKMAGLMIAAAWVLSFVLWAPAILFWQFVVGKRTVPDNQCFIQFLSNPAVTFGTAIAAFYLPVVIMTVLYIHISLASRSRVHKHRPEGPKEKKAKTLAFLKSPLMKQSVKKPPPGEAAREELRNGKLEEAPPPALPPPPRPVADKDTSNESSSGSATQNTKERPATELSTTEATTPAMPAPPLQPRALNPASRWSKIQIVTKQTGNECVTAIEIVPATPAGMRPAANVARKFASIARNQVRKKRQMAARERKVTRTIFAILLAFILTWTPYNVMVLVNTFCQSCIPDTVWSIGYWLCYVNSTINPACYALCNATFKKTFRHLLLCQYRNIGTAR
Sequence of Dual specificity protein phosphatase 6 (Homo sapiens) (Q16828 whole entry, looked up): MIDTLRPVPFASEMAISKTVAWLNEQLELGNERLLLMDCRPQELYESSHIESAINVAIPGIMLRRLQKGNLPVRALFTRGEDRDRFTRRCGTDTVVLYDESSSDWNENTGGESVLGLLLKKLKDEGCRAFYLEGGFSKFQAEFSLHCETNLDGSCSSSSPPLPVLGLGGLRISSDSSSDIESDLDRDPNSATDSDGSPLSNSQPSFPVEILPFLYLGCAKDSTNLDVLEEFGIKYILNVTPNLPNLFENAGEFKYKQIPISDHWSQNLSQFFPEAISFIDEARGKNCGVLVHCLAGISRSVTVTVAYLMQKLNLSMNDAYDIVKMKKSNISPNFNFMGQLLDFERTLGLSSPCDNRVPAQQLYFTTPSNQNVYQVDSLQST
Sequence of Voltage-gated potassium channel subunit beta-2 (Rattus norvegicus) (P62483 whole entry, looked up): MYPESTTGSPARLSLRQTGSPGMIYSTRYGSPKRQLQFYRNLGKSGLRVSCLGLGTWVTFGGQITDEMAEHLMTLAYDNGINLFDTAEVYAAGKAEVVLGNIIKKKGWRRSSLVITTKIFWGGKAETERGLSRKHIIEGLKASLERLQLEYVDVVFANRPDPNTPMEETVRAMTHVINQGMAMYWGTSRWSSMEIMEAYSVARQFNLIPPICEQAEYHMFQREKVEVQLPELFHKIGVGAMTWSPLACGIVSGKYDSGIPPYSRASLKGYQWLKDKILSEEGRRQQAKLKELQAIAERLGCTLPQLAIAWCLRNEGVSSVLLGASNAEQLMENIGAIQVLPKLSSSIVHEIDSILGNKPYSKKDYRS
Sequence of Alpha-2C adrenergic receptor (Homo sapiens) (P18825 whole entry, looked up): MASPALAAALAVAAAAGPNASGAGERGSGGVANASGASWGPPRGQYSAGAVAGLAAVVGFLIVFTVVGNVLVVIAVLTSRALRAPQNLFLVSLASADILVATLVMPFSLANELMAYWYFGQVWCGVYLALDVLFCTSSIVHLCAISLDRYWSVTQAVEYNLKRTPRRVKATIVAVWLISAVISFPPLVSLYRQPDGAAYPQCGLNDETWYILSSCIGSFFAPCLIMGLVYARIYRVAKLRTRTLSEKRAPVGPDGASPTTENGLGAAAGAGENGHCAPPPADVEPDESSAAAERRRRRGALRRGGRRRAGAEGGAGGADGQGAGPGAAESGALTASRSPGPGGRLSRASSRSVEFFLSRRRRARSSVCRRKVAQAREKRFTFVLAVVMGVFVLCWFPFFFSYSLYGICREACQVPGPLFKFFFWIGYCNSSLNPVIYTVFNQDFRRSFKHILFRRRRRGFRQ

| Structure (SMILES) | cell count [1] | inhibition [1] | inhibition [2] | nuclei count [2] [%] | z-score [3, 14] | z-score [3, 15] | z-score [3, 16] | inhibition [4] | fluorescence slope [5] | NADPH fluorescence slope [6] | fluorescence slope [7] | outcome [8] | inhibition [9] | inhibition of aggregation [10] | nuclei count [10] [%] | slope [11] | inhibition [12] | inhibition [13] |
| --- | --- | --- | --- | --- | --- | --- | --- | --- | --- | --- | --- | --- | --- | --- | --- | --- | --- | --- |
| Nc1ncc(P(=S)(N2CCOCC2)N2CCOCC2)s1 | 452 | -2.7% (inactive) | -296% (inactive) | 169 | -0.00628 | -0.183 | -1.06 | 4.37% (inactive) | -0.461 (inactive) | -8.8e-05 (inactive) | 0.00503 (inactive) | inactive | 11.1% (inactive) |  |  |  |  |  |
| COC(=O)C(c1ccccc1)N1CCCCCC1 (stereo not given) | 730 | 0.3% (inactive) | 20.3% (inactive) | 165 | -0.512 | 1.36 | 1.38 | -11.4% (inactive) | -0.406 (inactive) | -3.5e-05 (inactive) | 0.0047 (inactive) | inactive | -6.36% (inactive) |  |  |  |  |  |
| CCNc1ccc(P(=S)(N(C)C)N(C)C)cc1 | 441 | 16.7% (inactive) | -422% (inactive) | 153 |  |  |  |  | -0.622 (inactive) | -1.6e-05 (inactive) |  |  |  | -8.4% (inactive) | 115 | 0.00749 (inactive) | 10.5% (inactive) | 26.1% (inactive) |
| CN1CCc2c(c(N3CCCCC3)nc3n[nH]c(N)c23)C1 | 496 | -17.1% (inactive) | -154% (inactive) | 127 | 1.06 | -1.56 | 0.455 | 21.4% (inactive) | -0.463 (inactive) | -8.3e-05 (inactive) | 0.00409 (inactive) | inactive | -3.54% (inactive) |  |  |  |  |  |
| COc1ccc(C2SCC(=O)Nc3c2c(=O)[nH]n3C2CCCCC2)cc1 (stereo not given) | 380 | -8.8% (inactive) | -197% (inactive) | 138 | 0.845 | -1.45 | -0.612 | 14% (inactive) | -0.479 (inactive) | -0.000101 (inactive) | 0.00663 (inactive) | inactive | 6.02% (inactive) |  |  |  |  |  |
| CCOC(=O)c1cc(C)n(CCc2cnc[nH]2)c1C | 561 | 2.4% (inactive) | -44.2% (inactive) | 123 | -1.19 | -0.0641 | 0.767 | -2.59% (inactive) | -0.47 (inactive) | -9.2e-05 (inactive) | 0.00519 (inactive) | inactive | -3.61% (inactive) |  |  |  |  |  |
| CCCN(CC#CCO)CCC | 701 | 11.7% (inactive) | -121% (inactive) | 162 | 0.317 | 1.4 | 0.749 | -11.4% (inactive) | -0.448 (inactive) | -4.9e-05 (inactive) | 0.00435 (inactive) | inactive | -2.44% (inactive) |  |  |  |  |  |
| Cc1cccc(N2CCc3c2nc2ccccc2c3N)c1 | 731 | -6.5% (inactive) | -54.5% (inactive) | 112 |  |  |  |  | -0.113 (active) | -9.7e-06 (inactive) |  |  |  | -7.8% (inactive) | 98 | 0.00452 (inactive) | 15.5% (inactive) | 31.6% (inactive) |
| CCn1c(O)c(C(=O)CC2NCCc3ccccc32)c(=O)n(CC)c1=S (stereo not given) | 494 | -7.2% (inactive) | -84.9% (inactive) | 120 | -1.06 | -1.07 | 1.31 | 3.97% (inactive) | -0.399 (inactive) | -1.1e-05 (inactive) | 0.00707 (inactive) | inactive | -9.64% (inactive) |  |  |  |  |  |
| OC1(c2ccc(F)cc2)CCNC1 (stereo not given) | 391 | -8% (inactive) | -146% (inactive) | 147 | -0.692 | -1.09 | 1.31 | 1.48% (inactive) | -0.468 (inactive) | -0.000119 (inactive) | 0.00482 (inactive) | inactive | 16.5% (inactive) |  |  |  |  |  |
| CCOC(=O)C1=C(C)OC(N)=C(C(=O)OCC)[C@@]12C(=O)N(CC(N)=O)c1ccccc12 | 465 | -6.3% (inactive) | -219% (inactive) | 186 | -0.479 | -0.527 | -0.153 | -0.624% (inactive) | -0.445 (inactive) | -5.7e-05 (inactive) | 0.00512 (inactive) | inactive | 5.83% (inactive) |  |  |  |  |  |
| COc1ccc2c(c1OC)C(=O)OC2c1c(O)n(C2CCCCC2)c(=O)[nH]c1=O (stereo not given) | 572 | -9.7% (inactive) | -2.8% (inactive) | 150 | 0.755 | 0.301 | 0.433 | 15.9% (inactive) | -0.379 (inactive) | -7.1e-05 (inactive) | 0.00555 (inactive) | inactive | 6.27% (inactive) |  |  |  |  |  |
| CCCC12CN3CN(C1)CC(CCC)(C3)C2O (stereo not given) | 527 | 5.6% (inactive) | -164% (inactive) | 146 | 0.514 | 1.99 | -1.5 | 7.42% (inactive) | -0.474 (inactive) | -0.000119 (inactive) | 0.00532 (inactive) | inactive | -2.85% (inactive) |  |  |  |  |  |
